As a reminder, the inhibition is the relative decrease from the control value, in per cent.

Out of some 290,000 compounds screened, about 670 (0.23%) were called active. The sample as a whole holds a higher share of actives than the screen did. Values without a mark were called inactive.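 The calls were made as follows: active = inhibition above a per-plate limit of that plate's mean compound inhibition plus 3 SD (cut at about 60% in these data); inactive = the rest.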

The text below walks through data of PubChem BioAssay AID1700 (The Scripps Research Institute Molecular Screening Center, 2009).

A short description of this assay: suppression of KLF5 promoter-driven luciferase – DLD-1 cells, luminescence, primary screen (AID 1700).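 Also: 0% = DMSO wells and 100% = LY294002 at 200 µM; higher means less KLF5 promoter-driven luciferase light.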 The note with it: DLD-1 KLF5 promoter-luciferase reporter, at 5 µM, hits give high values. (In general: Reporter assays use an easily measured gene product as a stand-in for the process of interest.)
Regarding `COc1ccc(S(=O)(=O)Nc2ccc3c(c2)OCO3)cc1Cl`, the inhibition was -5.73%. Take `CC(C)CNS(=O)(=O)c1ccc(C(=O)Nc2ccc3c(c2)OCO3)cc1`: the inhibition is -18.9%. As for `COc1ccc(C(C)NC(=S)NC2CCCCC2)cc1OC` (centres undefined), the figure is -29.8%; as for `Cc1cccc(C)c1OCCN1CCOCC1`, -15.7%.

Regarding `O=C(NC(Nc1nc2ccc([N+](=O)[O-])cc2s1)(C(F)(F)F)C(F)(F)F)c1ccccc1`, the inhibition is 67.7% (active). For the compound `Cn1cc(CCC(=O)NC2CC2)c2ccccc21`, the inhibition is -37%.

In the case of `Cc1ccc(NC(=S)NCc2ccccc2Cl)c(C)c1`, the inhibition is -3.59%.

On to `CCOCCCNc1c(CC)c(C)c(C#N)c2nc3ccccc3n12`, for which the inhibition is -21.6%. As to `Cc1ccc(NC(=S)Nc2ncccc2C)c(C)c1`, the inhibition is 79.6% (active). As to `CCNC(=O)CCc1nc(-c2ccc(C(C)(C)C)cc2)no1`, the inhibition was 61.9% (active). As for `Cc1ccc(C2CC(=O)NC(SCC(=O)OCc3ccccc3)=C2C#N)o1` (centres undefined), the figure is 6.45%. `CC(=O)c1ccc(Oc2cc(C)nc(-n3nc(C)cc3C)n2)cc1`: the inhibition was 61.9% (active). Take `Cc1ccc(S(=O)(=O)N2CCN(C(=O)CSc3cc(C)ccc3C)CC2)c(C)c1`: the inhibition was -17.8%. As for `COc1ccc(Cc2nnc(SCC(=O)Nc3ccc(C)c(C)c3)o2)cc1OC`, the figure is -24.5%; as for `Cc1ccc2[nH]c(=O)c(CN(CC3COCCO3)C(=O)Nc3ccccc3C)cc2c1` (centres undefined), 18.1%; as for `Oc1c(Cl)cc(Cl)c(Cl)c1Cc1c(O)c(Cl)cc(Cl)c1Cl`, 81% (active). As for `CC1CCC(NS(=O)(=O)c2ccc3c(c2)CC(=O)N3)CC1` (centres undefined), the figure is 10.7%.

Take `COc1ccc(NCCc2ccccn2)cc1`: the inhibition was -36.1%.

Consider `CCCC(C(=O)n1nc(C)cc1C)C(NS(=O)(=O)c1ccc(C)cc1)c1ccccc1` (centres undefined), for which the inhibition is -5.65%.

Take `O=C(O)CC/C(=C\c1cc2c(cc1Br)OCO2)c1nc2ccccc2s1`: the inhibition is -12.1%.

`Cc1ccc(CNC(=O)C2CCN(S(=O)(=O)c3ccc4nc5c(c(C(=O)O)c4c3)CC(C)CC5)CC2)cc1` (centres undefined): the inhibition is -5.44%. In the case of `O=C(CN1CCC(O)(c2cccc(C(F)(F)F)c2)CC1)NCCc1ccccc1`, the inhibition is -13%. The same measure for `Cc1ccc(C(=O)N2CC(=O)Nc3ccc(F)cc3C2c2ccc(F)cc2)cc1` (centres undefined): -4.39%; for `COc1ccccc1C1C2=C(COC2=O)Nc2cc3c(cc21)OCO3` (centres undefined): 75.8% (active).

As to `COc1ccccc1/C=N/N1CCN(Cc2ccccc2Cl)CC1`, the inhibition was -27%. With `CN(c1ccccc1)S(=O)(=O)c1ccc2[nH]c(=O)[nH]c2c1`, the inhibition was -38.8%. As for `Cc1ccc(OC(=O)c2cncc(Br)c2)c(C)c1`, the figure is -28.5%. Consider `Cc1ccc(C(=O)NCCc2nnc(SCC(=O)Nc3cccc(C(=O)O)c3)n2C)cc1`, for which the inhibition is -36.2%.

For the compound `CCCOc1ccccc1C1CC(=O)Nc2cc3c(cc21)OCO3` (centres undefined), the inhibition was 46.2%. The same measure for `COc1ccc(Cc2nnc(N/N=C/c3ccccc3O)[nH]c2=O)cc1OC`: 102% (active); for `Cc1nn(C(C)C(=O)N2CCOCC2)c(=O)c2nn(-c3ccccc3)c(C)c12` (centres undefined): -19%.

In the case of `C=CCn1c(=O)c(C(=O)NCc2ccc3c(c2)OCO3)c(O)c2ccccc21`, the inhibition was -23.1%. As for `Cc1ccc(NC(=S)NCCc2ccc(Cl)cc2)c(C)c1`, the figure is -19%. The same measure for `CCOC(=O)c1sc(/N=C/Nc2nc(C)c(C(=O)OCC)s2)nc1C`: 6.72%. The same measure for `N#Cc1ccc(C(=O)Nc2nc(-c3cccs3)c(C(=O)C(F)(F)F)s2)cc1`: 16.3%; for `COc1ccc(/C=N/NC(=O)c2ccccc2)cc1OS(=O)(=O)c1ccccc1`: -22.4%.

Regarding `O=C(NCC1CCCO1)c1cc2c([nH]c3ccccc32)c(-c2ccc(F)cc2)n1` (centres undefined), the inhibition is 12.1%.

On to `Cc1c(CC(=O)NCC(=O)NCC(=O)O)c(=O)oc2cc3oc4c(c3cc12)CCCC4`, for which the inhibition is -28.3%. As for `CN(c1ccc2nc3ccccc3c(=O)n2n1)C1CCCCC1`, the figure is 90.6% (active); as for `Cc1csc(NC(=O)CSc2nnc(-c3cccnc3)o2)n1`, -90.3%; as for `COc1ccccc1CNS(=O)(=O)c1ccc2c(c1)NC(=O)CS2`, -51%. As to `COC(=O)c1ccc(COc2ccc(/C=C/C(=O)c3ccc(OC)c(CSCC(=O)O)c3)cc2OC)cc1`, the inhibition was 26.8%.

On to `CCOC(=O)c1sc(NC(=O)c2sc(C)nc2C)nc1C`, for which the inhibition is 79% (active). As for `Cn1cc(C(=O)c2ccc(Cl)cc2Cl)cc1C(=O)NN`, the figure is -35.5%; as for `COc1cccc(/C=N/NC(=O)c2[nH]nc3c2CCc2ccccc2-3)c1O`, 5.06%. The same measure for `CCc1ccccc1S(=O)(=O)Cc1ccc(C(=O)NCCc2ccccc2)o1`: -41.4%; for `CCN1C(=O)/C(=C2/Sc3ccc(OC)cc3N2C)SC1=Nc1ccc(C)cc1`: -15.8%. As for `O=C(CSc1nc(C2CC2)nc2ccccc12)Nc1cccc(O)c1`, the figure is -13.5%; as for `COc1ccc(C(=O)NN(C)c2nc(-c3ccccc3)cc(C)c2S(C)(=O)=O)cc1`, -7.27%.

Regarding `CC(C)C(C)NC(=O)COc1nc2ccccc2nc1N(C)C1CCCCC1` (centres undefined), the inhibition was -6.02%. As for `COc1ccc(OC)c(CCNC(=O)c2nn(C)c3c2CS(=O)(=O)c2ccccc2-3)c1`, the figure is -12.5%; as for `CCC(=O)NC(Nc1nc2ccc(C)cc2s1)(C(=O)OC)C(F)(F)F` (centres undefined), 21.2%. As for `COc1cccc(/C=N/Nc2ncc(C(F)(F)F)cc2Cl)c1O`, the figure is 101% (active); as for `Cc1ccc(-c2cn3cc([N+](=O)[O-])ccc3n2)cc1`, -2.85%; as for `O=C(NCCc1ccccc1)C(=O)NCC1OCCN1S(=O)(=O)c1cccs1` (centres undefined), -36.9%.

`Cc1ccccc1N1CCN(S(=O)(=O)c2ccc3ccccc3c2)CC1`: the inhibition was -6.9%. As for `COc1cccc(-c2cc(C(=O)N3CCN(c4ccccc4OC)CC3)no2)c1`, the figure is -15.2%; as for `Cc1ccc(/C=N/NC(=O)c2cc3ccccc3cc2O)o1`, -47.3%; as for `CCOc1ccc(Cn2nnc(C(=O)NCc3ccccc3)c2N)cc1`, -14.8%.
